The campaign covered roughly 5,500 compounds. About 2,000 (36%) were called active. Roughly 18% stayed inconclusive and do not appear here. No stated cut-off is given here; in the data, active means normalized growth mostly below about 0.91 (no sharp cut-off); inconclusive means no clear call, values can overlap the other calls; inactive means mostly above about 0.92. The list shows a part of the results.
Test: chemical genetic growth profiling, strain panel (AID 1159580);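 further: tested at 20 µM; growth read once vehicle control cultures reached saturation at 30 °C; 1 = growth at the plate median or of vehicle wells; lower values mean less growth of the strain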
Settings: S. cerevisiae deletion strains, growth OD
[1] = locus YAL040C, strain CLN3, active compounds read low
[2] = locus YER002W, strain NOP16, active compounds read low
[3] = locus YJR075W, strain HOC1, active compounds read low
[4] = locus YNL128W, strain TEP1, active compounds read low
[5] = locus YNL197C, strain WHI3, active compounds read low
[6] = locus YNL224C, strain SQS1, active compounds read low
[7] = locus YOR083W, strain WHI5 (second series), active compounds read low

Measured: normalized growth

NCC(O)c1cc(O)c(O)cc1F (stereo unspecified)
inactive: [1] 1 | locus YDR150W, strain NUM1, active compounds read low 1.02 | [2] 1.01 | [3] 1.03 | [4] 1.03 | locus YNL153C, strain GIM3, active compounds read low 1.01 | locus YNL175C, strain NOP13, active compounds read low 0.978 | [5] 0.994 | [6] 1.01 | [7] 1.04 | locus YPL241C, strain CIN2, active compounds read low 1.01

NCCc1cc(O)c(O)cc1O
inactive: locus YAL026C, strain drs2, active compounds read low 0.924 | locus YAL030W, strain snc1, active compounds read low 0.938 | locus YBL061C, strain skt5, active compounds read low 0.948 | locus YBR009C, strain hhf1, active compounds read low 0.963 | locus YBR023C, strain chs3, active compounds read low 0.94 | locus YBR171W, strain sec66, active compounds read low 0.983 | locus YBR279W, strain paf1, active compounds read low 0.948 | locus YCL011C, strain gbp2, active compounds read low 0.96 | locus YCL016C, strain dcc1, active compounds read low 0.962 | locus YCL061C, strain MRC1, active compounds read low 0.934 | locus YCL069W, strain vba3, active compounds read low 0.966 | locus YCR088W, strain abp1, active compounds read low 0.999 | locus YDL005C, strain med2, active compounds read low 1.01 | locus YDL040C, strain nat1, active compounds read low 0.995 | locus YDR001C, strain nth1, active compounds read low 1 | locus YDR137W, strain rgp1, active compounds read low 0.993 | locus YDR159W, strain sac3, active compounds read low 1.02 | locus YDR195W, strain ref2 0.97 | locus YDR297W, strain sur2, active compounds read low 0.941 | locus YDR334W, strain swr1, active compounds read low 0.951 | locus YDR335W, strain msn5, active compounds read low 0.924 | locus YDR392W, strain spt3, active compounds read low 0.882 | locus YEL037C, strain rad23, active compounds read low 0.964 | locus YEL061C, strain CIN8 (second series), active compounds read low 0.987 | locus YER016W, strain bim1, active compounds read low 0.967 | locus YER111C, strain swi4, active compounds read low 0.966 | locus YFR010W, strain ubp6, active compounds read low 0.921 | locus YGL167C, strain pmr1, active compounds read low 0.976 | locus YGL227W, strain vid30, active compounds read low 1.01 | locus YGL240W, strain doc1, active compounds read low 0.917 | locus YGL253W, strain hxk2, active compounds read low 0.963 | locus YHR013C, strain ard1, active compounds read low 0.954 | locus YHR030C, strain SLT2, active compounds read low 0.975 | locus YHR079C, strain IRE1, active compounds read low 0.938 | locus YHR142W, strain chs7, active compounds read low 0.949 | locus YJL092W, strain hpr5, active compounds read low 0.953 | locus YJL095W, strain BCK1 (second series), active compounds read low 0.964 | locus YJL095W, strain BCK1, active compounds read low 0.989 | locus YJL115W, strain asf1, active compounds read low 0.984 | locus YJL129C, strain trk1, active compounds read low 1.09 | locus YJL154C, strain vps35, active compounds read low 1.01 | locus YJR066W, strain TOR1, active compounds read low 0.919 | locus YKL160W, strain elf1, active compounds read low 0.945 | locus YKR026C, strain gcn3, active compounds read low 0.997 | locus YKR091W, strain srl3, active compounds read low 1 | locus YLL001W, strain dnm1, active compounds read low 0.921 | locus YLL026W, active compounds read low 0.933 | locus YLL041C, strain sdh2, active compounds read low 1.01 | locus YLR027C, strain aat2, active compounds read low 0.931 | locus YLR113W, strain HOG1, active compounds read low 1 | locus YLR221C, strain rsa3, active compounds read low 0.939 | locus YLR258W, strain gsy2, active compounds read low 0.964 | locus YLR262C, strain YPT6 (second series), active compounds read low 0.901 | locus YLR320W, strain mms22, active compounds read low 0.884 | locus YLR357W, strain rsc2, active compounds read low 0.901 | locus YLR370C, strain arc18, active compounds read low 0.931 | locus YLR384C, strain iki3, active compounds read low 0.981 | locus YML120C, strain ndi1, active compounds read low 0.95 | locus YMR125W, strain sto1, active compounds read low 1.01 | locus YMR129W, active compounds read low 0.991 | locus YMR205C, strain PFK2, active compounds read low 0.943 | locus YMR231W, strain pep5, active compounds read low 0.98 | locus YNL071W, strain lat1, active compounds read low 0.952 | locus YNL183C, strain NPR1, active compounds read low 0.956 | locus YNL322C, strain KRE1 (second series), active compounds read low 0.995 | locus YNR049C, strain mso1, active compounds read low 0.987 | locus YOR001W, strain rrp6, active compounds read low 0.934 | locus YOR070C, strain gyp1, active compounds read low 0.965 | locus YOR080W, strain dia2, active compounds read low 0.937 | locus YOR083W, strain WHI5, active compounds read low 0.896 | locus YOR231W, strain MKK1, active compounds read low 0.994 | locus YOR265W, strain rbl2, active compounds read low 0.966 | locus YOR270C, strain vph1, active compounds read low 0.951 | locus YOR290C, strain snf2, active compounds read low 0.948 | locus YPL078C, strain atp4, active compounds read low 0.931 | locus YPL240C, strain hsp82, active compounds read low 0.985 | locus YPL256C, strain CLN2, active compounds read low 0.971
active: locus YAL021C, strain ccr4, active compounds read low 0.856 | locus YBR231C, strain swc5, active compounds read low 0.884 | locus YDR069C, strain doa4, active compounds read low 0.833 | locus YEL003W, strain gim4, active compounds read low 0.908 | locus YER015W, strain faa2, active compounds read low 0.887 | locus YER155C, strain BEM2 (second series), active compounds read low 0.847 | locus YGL173C, strain kem1, active compounds read low 0.838 | locus YHR027C, strain rpn1, active compounds read low 0.9 | locus YJL164C, strain tpk1, active compounds read low 0.914 | locus YJL166W, strain qcr8, active compounds read low 0.877 | locus YLR342W, strain FKS1, active compounds read low 0.861 | locus YMR058W, strain fet3, active compounds read low 0.697 | locus YNL209W, strain ssb2, active compounds read low 0.899 | locus YNL248C, strain rpa49, active compounds read low 0.807 | locus YOR106W, strain vam3, active compounds read low 0.805 | locus YPL051W, strain arl3, active compounds read low 0.854 | locus YPL106C, strain sse1, active compounds read low 0.847

NC(Cc1cc(O)c(O)cc1O)C(=O)O (stereo unspecified)
inactive: [1] 1 | locus YCL061C, strain MRC1 (second series), active compounds read low 0.967 | locus YDR363W, strain ESC2, active compounds read low 0.977 | [2] 1.01 | locus YGR078C, strain PAC10, active compounds read low 0.979 | [3] 0.956 | [4] 0.976 | [5] 0.98 | [6] 1.03 | locus YNL322C, strain KRE1, active compounds read low 0.942 | [7] 1.01
